# Bioassay records as filed in PubChem BioAssay.
# Most compounds without a hit are left out; they make up all but 1.3% or so of the library.
# Giardia kill = Small Molecules that selectively kill Giardia lamblia: qHTS. 0.15% of 340,000 active. AID 540267, 2011. Giardia lamblia trophozoite viability. activity change, % at 7.66 µM, hits read low; in the data active = activity change below about -80%; inconclusive = between about -30% and that limit;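 also: parasites exposed to compound for two days anaerobically before the ATP read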
#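 Viability, read as ATP luminescence: trophozoites at 100 cells/well, compound added, 48 hrs anaerobic at 37 deg C, then 15-30 min room-temperature development before reading.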
# GALK inh = qHTS Assay for Inhibitors of Human Galactokinase (GALK) | 0.007% of 270,000 active | Purified GALK, Kinase-Glo residual ATP luminescence | P51570 | Potency, µM (titrated, usually from 57.5 µM), without a hit: at the top dose activity change, negative = inhibition, actives largely listed as inhibitors; also: potency is read from the fitted curve at half-maximal effect
# Target sequence (P51570 whole entry, looked up): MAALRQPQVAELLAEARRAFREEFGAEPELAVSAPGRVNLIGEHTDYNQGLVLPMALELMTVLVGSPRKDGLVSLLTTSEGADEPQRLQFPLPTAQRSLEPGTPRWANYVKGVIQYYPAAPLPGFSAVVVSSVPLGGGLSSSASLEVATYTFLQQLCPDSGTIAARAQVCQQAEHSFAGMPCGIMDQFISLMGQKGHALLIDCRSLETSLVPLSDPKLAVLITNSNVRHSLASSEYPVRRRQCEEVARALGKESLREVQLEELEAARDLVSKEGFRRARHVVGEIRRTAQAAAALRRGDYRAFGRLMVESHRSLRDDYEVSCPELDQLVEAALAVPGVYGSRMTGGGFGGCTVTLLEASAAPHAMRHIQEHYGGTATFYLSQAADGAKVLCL
#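 Quantitative HTS: GALK 5 nM, ATP 35 uM, galactose 100 uM, 1 h room temperature, then luciferase-based ATP detection.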
# Pin1 inhibitor = qHTS Assay to Find Inhibitors of Pin1. Peptidyl-prolyl cis-trans isomerase NIMA-interacting 1 (Homo sapiens), Q13526. Pin1 FP peptide displacement, HiFluor488, 10 min. Potency, µM (titrated, usually from 115 µM), for the others: at the top dose activity, negative = inhibition, most hits filed as inhibitors. 0.009% of 390,000 active. AID 504891, 2011; active = well fitted inhibition curve with a large enough effect in the polarisation, with a control signal flat, not every such curve was filed as active; inconclusive = small, poorly fitted or top-dose-only effect, or effect the other way, or a change in a side signal; inactive = no such curve, though single readings can be large or run the other way; the % refers to the polarisation; also: potency is read from the fitted curve at half-maximal effect
# KAT2A inh = qHTS Assay for Inhibitors of GCN5L2; Histone acetyltransferase KAT2A (Homo sapiens), Q92830; GCN5L2 HAT assay, ThioGlo1 CoA-SH fluorescence; Potency, µM (series often up to 58.9 µM), without a hit: top-dose activity change, negative = inhibition, most hits filed as inhibitors; 0.21% of 390,000 active; AID 504327, 2011; also: potency is read from the fitted curve at half-maximal effect
#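 Free CoA generated was detected with ThioGlo1 (50uM) fluorescence at Ex340nm/Em540nm, read immediately and after 20 min at room temperature. Enzyme, 20 nM in HEPES pH 7.5 buffer, saw compounds 15 min before adding 75uM H3(1-25) peptide and 70uM acetyl-CoA.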
# rTrxR1 inhibitor = qHTS Assay for Inhibitors of Mammalian Selenoprotein Thioredoxin Reductase 1 (TrxR1): qHTS; Thioredoxin reductase 1, cytoplasmic (Rattus norvegicus), O89049; recombinant rTrxR1, NADPH fluorescence consumption, selenite substrate; Potency, µM (titrated, usually from 114 µM), without a hit: at the top dose activity change, negative = inhibition, hits mostly inhibitors; 1% of 390,000 active; also: potency is read from the fitted curve at half-maximal effect; nearly all actives have a fitted effect of over 65% in size
#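 Rat TrxR1 (90 nM in the dispensed reagent) was pre-reduced with 400 uM NADPH for 5 min at room temperature, then incubated with compound for 15 min. After 400 uM selenite was added, NADPH fluorescence (Ex 340/Em 450 nm) was followed for 8 min.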
# TrxR1 substrate = qHTS Assay for Substrates of Mammalian Selenoprotein Thioredoxin Reductase 1 (TrxR1): qHTS. Thioredoxin reductase 1, cytoplasmic (Rattus norvegicus), O89049. purified TrxR1 substrate turnover, NADPH consumption readout. 0.01% of 390,000 active. Potency, µM (series often up to 114 µM), for the others: at the top dose activity change, negative = substrate turnover. AID 588456, 2011; also: potency is read from the fitted curve at half-maximal effect; nearly all actives have a fitted effect of over 50% in size
#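 Rat TrxR1, dispensed at 90 nM, was prereduced with 400 uM NADPH (final) for 5 min at ~22 deg C, then incubated with compound 15 min before 400 uM selenite. A first-read NADPH fluorescence drop versus no-compound background flagged substrates.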
# * marks the source's active call; other numbers are inactive results; ? = inconclusive; . = no result shown; [ ] = remark or other dose. Unless noted, calls follow the shape of the dose curve; as a rule, active = well fitted curve in the direction sought with a large enough effect; inconclusive = small, poorly fitted or top-dose-only effect, or another doubt; inactive = no such curve, though single readings can be large; an effect the other way counts as inactive or inconclusive. % is scaled to controls: 0 for no effect and ±100 for the full control effect.
SMILES,Giardia kill,GALK inh,Pin1 inhibitor,KAT2A inh,rTrxR1 inhibitor,TrxR1 substrate
Cc1ccc(-c2cc(-c3ccc(F)cc3)c(C#N)c(N)n2)o1,-3,.,?,-15%,16µM*,81%
COc1cc(NC(=O)c2cccs2)ccc1NC(=O)Cc1ccccc1,3,1%,-9%,-10%,-15%,-17%
CC(=O)Nc1cccc(C(=O)OCC(=O)NC2CCCCCCC2)c1,12,.,1%,-3%,26%,12%
c1ccc(-c2nn[nH]n2)c(Nc2cccc3c2CCCC3)c1,.,.,.,18µM*,.,.
COc1cc(-c2ccc3ncnc(NCc4cccs4)c3c2)cc(OC)c1OC,.,.,31%,.,.,.
CN(C)c1oc(-c2ccc(Cl)cc2)nc1S(=O)(=O)c1ccccc1,-7,2%,1%,0%,35µM*,1%
OCc1ccccc1N=c1ssnc1Cl,.,0%,.,-27%,.,.
COc1cccc(CCc2nnc(CCC(=O)N3CCN(Cc4ccccn4)CC3)o2)c1,0,-1%,-7%,3%,32µM*,6%
C/C(=C\c1cccc(Br)c1)C(=O)c1c(C)cc(C)[nH]c1=O,-12,7%,-15%,-13%,6%,-5%
CCOC(=O)COc1ccc(Br)cc1/C=C\c1[nH]c(=O)[nH]c(=O)c1[N+](=O)[O-],-1,-7%,6%,-4%,45µM*,-9%
O=C(Cc1ccc([N+](=O)[O-])cc1)c1c(O)cc(O)cc1O,-19,6%,-3%,-1%,3.5µM*,4%
C=C1C(=O)O[C@@H]2[C@H]3O[C@]3(C)CC/C=C(\C)CC[C@@H]12,9,.,2%,-3%,56µM*,1%
O=C(c1ccco1)N1CCN(Cc2c(Cl)cccc2Cl)CC1,9,-3%,-1%,-2%,14%,0%
OC1OC[C@@H](O)[C@H](O)[C@H]1O (stereo not given in full),.,.,.,-3%,.,.
Nc1c(N(CCO)C(=O)/C=C/c2ccco2)c(=O)[nH]c(=O)n1Cc1ccccc1,-4,2%,2%,1%,20µM*,-6%
COc1ccc(NC(=O)c2cccc([N+](=O)[O-])c2)cc1,-3,-3%,4%,-4%,5%[57.1 µM],5%
CCCCCCCCCC[n+]1ccc(/C=C/c2c(C)[nH]c3ccccc23)cc1,.,.,.,.,?,2%
CC(C)c1nnc(NC(=O)c2nc(S(=O)(=O)Cc3ccc(F)cc3)ncc2Cl)s1,7,5%,-6%,-4%,32µM*,5%
CCOC(=O)c1cc(OC(=O)c2cc(OC)cc(OC)c2)n(-c2ccccc2)n1,.,.,26%,-4%,22%,9%
c1ccc(CNCc2nnc(-c3cc4ccccc4[nH]3)s2)cc1,.,.,-2%,.,.,.
CCC(=O)N(CCC(c1ccc(C)cc1)c1ccco1)Cc1ccco1 (stereo not given),1,-6%,-1%,?,35µM*,-2%
COc1ccc(-c2nnc(NC(=O)c3ccc([N+](=O)[O-])o3)o2)c(OC)c1,-100*,4%,-1%,?,?,-15%
CC(C)Cn1c(SCC(=O)Nc2cccnc2Cl)nnc1-c1ccco1,7,.,1%,2%,50µM*,3%
CN=c1scc(-c2ccccc2F)n1/N=C/c1ccc[nH]1,?,6%,57%,-10%,3%[57.1 µM],-3%[57.1 µM]
